Compound activity deposited in PubChem BioAssay by several laboratories.
Rows were chosen to be rich in hits. Some 2.4% of all compounds tested hit in one or more screens of this group.
PGE2 EP2 inh – inhibitors of human EP2 prostaglandin E2 receptor | C6 glioma cells expressing human EP2, cAMP TR-FRET; cells stimulated with saturating PGE2 | inhibition, % at 25 µM | AID 1422 | P43116 | actives 0.52% (n = 260,000);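 active means percent inhibition above 40 after rounding to a whole number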;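 further: rat C6 glioma host cells with rolipram phosphodiesterase inhibitor present; the protocol text gives 20 µM as final concentration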
Target sequence (P43116 whole entry, looked up): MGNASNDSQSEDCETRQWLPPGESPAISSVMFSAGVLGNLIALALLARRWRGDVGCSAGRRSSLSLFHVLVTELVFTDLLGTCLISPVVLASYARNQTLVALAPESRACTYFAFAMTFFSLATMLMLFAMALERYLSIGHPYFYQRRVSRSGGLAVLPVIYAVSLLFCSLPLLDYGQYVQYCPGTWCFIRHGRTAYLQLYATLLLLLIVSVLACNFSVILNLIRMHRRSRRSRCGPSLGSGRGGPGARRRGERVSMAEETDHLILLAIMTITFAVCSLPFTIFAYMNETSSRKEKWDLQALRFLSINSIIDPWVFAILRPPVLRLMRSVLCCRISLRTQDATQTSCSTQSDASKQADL
Arbovirus anti – arbovirus infection inhibition; arbovirus infection cell-based antiviral screen; inhibition, % at 10 µM; actives 0.37% (n = 200,000); AID 1251; in the data active means inhibition above about 30%
p97 ATPase inh – inhibitors of human p97 ATPase; P55072; recombinant p97 ATPase, Kinase-Glo ATP luminescence, 3 h; inhibition, % at 8 µM; actives 0.42% (n = 220,000); AID 1481; in the data active means inhibition above about 15%;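 further: 0% = DMSO vehicle and 100% = wells lacking enzyme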
EP2 mod – modulators of human EP2 prostaglandin E2 receptor. P43116. EP2-expressing cells, cAMP HTRF FRET, PGE2 co-stimulation. induction, % at 25 µM. actives 0.83% (n = 260,000). AID 940;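 active means compounds whose cAMP rise, as percent of the full-agonist control response, exceeds 60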;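 further: rat C6 glioma line stably carrying human EP2 under a CMV promoter; the protocol text gives 20 µM as final concentration; 100% = response of wells given 1 µM PGE2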
Hck-Nef inh – human Hck-Nef kinase inhibition; inhibition, % at 20 µM; actives 0.68% (n = 220,000); P08631; Recombinant Hck-YEEI plus Nef, Z-Lyte FRET kinase assay;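 active means Hck-Nef kinase inhibition above about 50%, limit read from the data; inactive means inhibition below that limit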;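 further: 0% = DMSO with Hck plus Nef and 100% = Hck alone without Nef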
* marks the source's active call; other numbers are inactive results; . = no result given; ! = repeats disagree.

SMILES | PGE2 EP2 inh | Arbovirus anti | p97 ATPase inh | EP2 mod | Hck-Nef inh
O=C(Nc1cccc(Cl)c1)c1c(O)c2c(n(Cc3ccco3)c1=O)CCCC2 | 6 | . | . | . | .
O=C(O)c1cc(N=Nc2ccc([As](=O)(O)O)cc2)ccc1O | 43* | . | . | 33 | .
Cc1ccc(C=C2C(=O)NC(=S)NC2=O)o1 | 114* | . | . | -106 | .
Cc1ccc2c(c1Cl)NC(C(=O)O)C1CC(Sc3ccccc3[N+](=O)[O-])C(Cl)C21 (centres undefined) | 5 | . | 7 | -17 | 44
CCCN1CCC[C@@H]2Cc3nc(N)ncc3C[C@H]21 | 15 | . | . | 66* | .
C[N+]1(C)C2CC(OC(=O)[C@@H](CO)c3ccccc3)CC1C1OC12 (some centres undefined) | 5 | . | . | 19 | .
CCOC(=O)C1(c2ccccc2)CCN(Cc2cccc(C(=O)O)c2)CC1 | 25 | 11 | -3 | 18 | 0
COc1ccc(CN2CCN(C(=O)COc3ccc(C)cc3)CC2)cc1OC | 10 | . | . | -36 | .
Cn1ccnc1C1(O)CC2CCC(C1)N2CC(=O)NCC1CCCO1 (centres undefined) | . | . | . | 17 | .
Cc1[nH]c2ccc(F)cc2c1CC(=O)N(CCN(C)C)Cc1cccnc1 | 2 | . | . | -1 | .
Cn1c(=O)c2[nH]cnc2n(C)c1=O.[CH2-][C@H](Cc1cccc2cc(C(=O)O)c(=O)oc12)OC.[Hg].[OH-] | 59* | . | . | 29 | .
Cc1nc(-c2ccc(F)cc2)c(CC(=O)N2CCCCC2CN2CCCCC2)s1 (centres undefined) | 9 | . | . | -12 | .
C[C@]12CC[C@H](O)CC1=CC[C@@H]1[C@@H]2CC[C@@]2(C)[C@H]1CC[C@]2(C)O | 15 | . | . | . | .
O=[N+]([O-])c1cc(-c2ccc([As](=O)(O)O)cc2)ccc1[As](=O)(O)O | 47*! | . | 2 | -3 | 21
O=C(O)c1ccc2c(c1)C1C(Cl)C(Sc3ccccc3[N+](=O)[O-])CC1C(c1cccc([N+](=O)[O-])c1)N2 (centres undefined) | 8 | 30 | 15* | 8 | 14
O=C(O)C[C@@H]1NCc2cc3ccccc3nc21 | 15 | . | . | -5 | .
CCCCCc1nc2c(c(=O)c3ccccc3n2C)c(=O)n1C1CCCCCC1 | 121* | -38 | -2 | -14 | 4
C[C@@H](O)CN(CCN(C[C@@H](C)O)C[C@@H](C)O)C[C@@H](C)O.O=[N+]([O-])O.[Cu] | 41* | . | . | 14 | .
O=C(Nc1ccccc1)c1c(O)c2c(n(Cc3ccco3)c1=O)CCCC2 | 4 | . | 2 | 65* | 20
COc1cc2c3cc1Oc1c(O)c(OC)cc4c1[C@@H](Cc1ccc(cc1)Oc1cc(ccc1O)C[C@@H]3N(C)CC2)N(C)CC4 | 48* | . | . | -7 | .
O=C(O)[C@@H](O)[C@@H](O)[C@@H]1[O][Sb][O][C@@H]1CO | 51* | . | . | 10 | .
CC(C)(C)n1nnnc1CN1C2CCC1CC(O)(c1ccc(F)cc1)C2 (centres undefined) | 9 | . | . | -2 | .
COCCc1ncc(CN2C3CCC2CC(O)(c2ccc(F)cc2)C3)cn1 (centres undefined) | 2 | . | . | -132 | .
Cc1c([C@@H](C)[C@H]2NC[C@H](C)C[C@@H]2O)ccc2c1C[C@@H]1[C@@H]2CC=C2C[C@@H](O)CC[C@@]21C | 43* | . | . | 8 | .
CCCc1ncc(CN2C3CCC2CC(O)(c2ccc(F)cc2)C3)cn1 (centres undefined) | 2 | . | . | -10 | .
SMILES | PGE2 EP2 inh | Arbovirus anti | p97 ATPase inh | EP2 mod | Hck-Nef inh
COC(=O)[C@@H]1C(=O)[C@H](C(=O)OC)[C@@H]2CC[C@H]1N2C | 43* | . | . | 45 | .
CC(=O)Nc1cccc(NC(=O)CN2C3CCC2CC(O)(c2nccn2C)C3)c1 (centres undefined) | . | . | . | -18 | .
Oc1c(Cl)c(Cl)c(Cl)c(Cl)c1Cl (tested in a mixture with another compound) | 65* | . | . | -21 | .
O=C1NC(=O)C(=Cc2ccc(-c3cc(Cl)ccc3[N+](=O)[O-])o2)C(=O)N1 | 42* | -2 | 4 | -59 | 61*
CCOC(=O)C1(c2ccccc2)CCN(CC(=O)Nc2cccc3ccccc23)CC1 | 6 | -26 | -4 | 63* | 5
c1ccc2c([C@@H]3CCN(CCN4CCOCC4)C3)c[nH]c2c1 | 53* | . | . | 13 | .
C[C@@]12CC[C@@H]3[C@H](CCC4=CC(=O)CC[C@H]43)[C@H]1CC[C@H]2OC1(O)C(=O)c2ccccc2C1=O | 64* | . | . | -40 | .
Cc1nc(-c2ccccc2)c(CC(=O)N2CCCCC2CN2CCCCC2)s1 (centres undefined) | 4 | . | . | -19 | .
CC(=O)OC1=CC2=CC[C@H]3[C@@H]4CCC(=O)[C@@]4(C)CC(=O)[C@]3(S)[C@]2(C)CC1 | 63* | . | . | -1 | .
Cc1ccccc1-n1nc(C)c(CC(=O)N(CCN(C)C)Cc2cccnc2)c1C | 8 | . | . | -14 | .
C[C@]12Cc3cnc(-c4ccccc4)nc3C[C@@H]1CC[C@H]1[C@H]2CC[C@@]2(C)[C@H]1CC[C@]2(C)O | 49* | . | . | 0 | .
Cc1cc(C)c(O)c(CN2C3CCC2CC(O)(c2ccccc2F)C3)c1 (centres undefined) | 4 | . | . | 4 | .
C[C@]12C=CC(=O)C=C1CCC1C2CC[C@]2(C)C(=O)CCC12 (some centres undefined) | 12 | . | . | 19 | .
OC12CCCCC1CN(Cc1ccc3ncccc3c1)CC2 (centres undefined) | 7 | . | . | -8 | .
CCc1ncc(CN(CCc2ccccc2)Cc2cccs2)cn1 | 4 | . | . | 35 | .
CC[C@@H]1[C@@H]2Cc3ccc(O)cc3[C@@]1(CC)CCN2C | 52* | . | . | 14 | .
CC1=C2C(=O)[C@H]3[C@@H](CC=C4C[C@@H](O)CC[C@@]43C)[C@@H]2CC[C@@]12O[C@@H]1C[C@H](C)CN[C@H]1[C@@H]2C | 41* | . | . | 19 | .
CCCCCCCCN=Cc1c(O)[nH]c(=O)[nH]c1=O | 5 | . | 5 | -13 | 2
C[C@@H]1[C@H]2C=C[C@@H]1[C@H](c1c3ccc(=O)c(O)c-3oc3c(O)c(O)ccc13)[C@@H]2C(=O)O | 45* | . | . | -10 | .
C#CCOc1ccc(CN2C3CCC2CC(O)(c2ccc(F)cc2)C3)cc1 (centres undefined) | 11 | . | . | -43 | .
CC[C@H]1CN2CCc3cc(OC)c(OC)cc3[C@@H]2C[C@@H]1C[C@H]1NCCc2c1[nH]c1ccc(O)cc21 | 61* | . | . | -25 | .
CC(=O)Nc1cc([As](=O)(O)O)ccc1O | 8 | 8 | -9 | 19 | -6
CC[C@]12C=CCN3CC[C@@]4(c5ccc(OC)cc5N(C)C4[C@@](O)(C(=O)OC)[C@@H]1OC(C)=O)[C@@H]32 (some centres undefined) | 14 | . | . | 17 | .
C[N+]1([O-])[C@@H]2CC(OC(=O)[C@@H](CO)c3ccccc3)C[C@H]1[C@H]1O[C@H]12 (some centres undefined) | 49* | . | . | 29 | .
C#CCOc1ccccc1CN1C2CCC1CC(O)(c1ccc(OC)cc1)C2 (centres undefined) | 8 | . | . | -14 | .
